Only some compounds are listed: those with a hit (about 12% of all), similar ones and a draw of the others.
Pf growth 48h = inhibits P. falciparum growth in the first generation, 48 h; Potency, µM (series often up to 28.7 µM), inactives show top-dose activity change, negative = inhibition, actives largely listed as inhibitors; 5.9% of 310,000 active; P. falciparum luciferase growth in erythrocytes, 48 h; note: % is set by controls: 0 for no effect and ±100 for the full control effect
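Parasite viability was followed by luminescence of a genomically integrated firefly luciferase. Cultures held 0.1% parasitemia at 2% hematocrit (final), incubated under 5% CO2 at 37 C.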
Sm TGR block = inhibitors of Schistosoma mansoni thioredoxin glutathione reductase | 3% of 360,000 active | Potency, µM (top dose mostly 114 µM), for inactives: at the highest dose activity change, negative = inhibition, most hits filed as inhibitors | purified TGR, DTNB reduction, TNB absorbance 405 nm; note: % is set by controls: 0 for no effect and ±100 for the full control effect; nearly all actives have a fitted effect of over 60% in size
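TGR 20 nM + NADPH 100 uM (dispensed conc.), cpd preinc 15 min RT; start with NADPH (500 uM addition) then DTNB (15 mM addition). Kinetic TNB absorbance, 405 nm filter. Four-parameter Hill fit across titration.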
AmpC inh detg = AmpC beta-lactamase inhibition with detergent present; 0.041% of 370,000 active; AmpC hydrolysis of nitrocefin, absorbance 480 nm, 0.01% Triton; AID 485294; Potency, µM (titrated, usually from 114 µM), inactives show top-dose activity change, negative = inhibition, usual class: inhibitors;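 note: 0% = no-compound wells and -100% = no-enzyme wells; nearly all actives have a fitted effect of over 25% in size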
Target sequence (P00811 whole entry, looked up): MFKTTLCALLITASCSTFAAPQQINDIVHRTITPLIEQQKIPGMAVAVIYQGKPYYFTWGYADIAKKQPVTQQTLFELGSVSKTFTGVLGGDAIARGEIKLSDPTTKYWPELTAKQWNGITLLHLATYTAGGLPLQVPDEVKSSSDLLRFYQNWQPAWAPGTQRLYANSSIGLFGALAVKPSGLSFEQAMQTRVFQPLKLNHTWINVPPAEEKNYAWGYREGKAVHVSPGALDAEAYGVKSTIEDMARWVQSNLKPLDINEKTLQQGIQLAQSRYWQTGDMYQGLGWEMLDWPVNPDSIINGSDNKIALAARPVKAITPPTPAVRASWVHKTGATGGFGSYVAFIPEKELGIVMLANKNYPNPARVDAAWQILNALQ
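20 mM phosphate pH 7.0 + 0.01% (detergent screen) or 0.0001% Triton X-100; 5.3 nM AmpC reagent; cpd preinc 15 min RT; nitrocefin (800 uM stock) to start; A480 q20 s × 4 min; Activity was normalised to no-enzyme and no-compound control wells.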
AmpC inh no detg = inhibitors of E. coli AmpC beta-lactamase without detergent; P00811; AmpC nitrocefin hydrolysis, absorbance 480 nm, 0.0001% Triton; Potency, µM (titrated, usually from 57.1 µM), inactives show at the highest dose activity change, negative = inhibition, actives largely listed as inhibitors; 0.52% of 330,000 active;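 note: plate controls were no compound for no effect and no enzyme for full effect; nearly all actives have a fitted effect of over 20% in size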
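AmpC (5.3 nM in the dispensed reagent) in 20 mM phosphate pH 7.0 with 0.01% (detergent screen) or 0.0001% Triton X-100 was preincubated with compounds for 15 min at room temperature. Nitrocefin was then added from an 800 uM solution, and hydrolysis was followed at 480 nm.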
SARS PLP yeast = blocks SARS-CoV papain-like protease in a yeast assay. S. cerevisiae expressing SARS-CoV PLpro, growth rescue. Potency, µM (top dose mostly 32.9 µM), for inactives: at the highest dose activity, positive = growth rescue, hits mostly activators. 0.19% of 330,000 active. AID 485353; calls by dose curve; note: 0% is about no effect; nearly all actives have a fitted effect of over 55% in size
Pf growth 96h = P. falciparum growth inhibition at 96 hours; Potency, µM (doses to about 28.7 µM), for inactives: at the top dose activity change, negative = inhibition, actives largely listed as inhibitors; 6.9% of 320,000 active; AID 504834; P. falciparum luciferase reporter growth, 96 h; note: % is set by controls: 0 for no effect and ±100 for the full control effect
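Cell-based qHTS: luciferase-tagged P. falciparum in erythrocytes (2% hematocrit, 0.05% parasitemia final) incubated with compounds for 96 hours, 37 C, 5% CO2; luciferase detection reagent then added and luminescence measured.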
* marks the source's active call; other numbers are inactive results; ? = inconclusive; / = no result shown; [ ] = dose if it differs, or a comment. Unless noted, calls come from the whole dose curve; as a rule, active = well fitted curve in the direction sought with a large enough effect; inconclusive = small, poorly fitted or top-dose-only effect, or another doubt; inactive = no such curve, though single readings can be large; an effect the other way counts as inactive or inconclusive. Potency is the fitted concentration of half-maximal effect.

SMILES | Pf growth 48h | Sm TGR block | AmpC inh detg | AmpC inh no detg | SARS PLP yeast | Pf growth 96h
Cc1cccc(N2C(=O)C(Oc3ccc(Cl)cc3Cl)C2C(=O)O)c1C (configuration not stated) | 9% | -17% | -3% | -13% | 7% | 10µM*
Cc1ccc2c(c1)c1c3n2CCN(C(=O)Cn2c(-c4ccccc4)noc2=O)C3CCC1 (configuration not stated) | 0.19µM* | -7% | ? | 3% | 0% | 9.3µM*
COc1ccc(NC(=O)CC2Oc3ccc(C)cc3NC2=O)cc1Cl (configuration not stated) | / | -1% | 22% | / | / | /
O=C(CN1CCOCC1)N/N=C/c1cc2ccccc2nc1Cl | 24% | -3% | -4% | ? | 0% | 1.5µM*
Cc1ccc(NC(=O)CSCc2cc(=O)c3ccccc3[nH]2)c(C)c1 | / | 6% | 3% | / | / | /
O=C(NC(=S)Nc1cccnc1)c1cccs1 | 23% | 10µM* | -1% | -9% | -2% | ?
COC(=O)[C@@]12CCCCN1[C@H](c1ccc(SC3CCCCC3)c(OC)c1)[C@@H]1C(=O)N(C)C(=O)[C@@H]12 | 8.3µM* | -21% | 1% | 222% | 4% | 8.3µM*
Cc1ccccc1Nc1nnc(SCc2cc([N+](=O)[O-])cc3c2OCOC3)s1 | / | 0% | 3% | -35% | 3% | 4.7µM*
CC(=O)Nc1ccc(-n2c(CCC(=O)O)ccc2-c2ccc(C)cc2)cc1 | / | 14µM* | -5% | / | / | /
Cc1ccc2c(c1)N(C(=O)N1CCC(C(=O)NCCc3ccc(Cl)cc3)CC1)CC(C)O2 (configuration not stated) | / | 0% | 18% | / | / | /
O=C(/C=C/c1ccccc1)OCCN1C(=O)c2ccccc2C1=O | 30% | -1% | -13% | -15% | -4% | 31%
Cn1cnnc1SCC(=O)N1c2ccccc2-c2c(ssc2=S)C1(C)C | 7% | 0% | -13% | -15% | -5% | /
COc1ccc(CCNc2cc(C)nc3c(-c4ccccc4OC)cnn23)cc1OC | 13µM* | -1% | -8% | 119% | -2% | ?
CCc1nnc(NC(=O)CSCc2cc(=O)n3nc(C)sc3n2)s1 | 6% | -9% | -1% | 52% | -5% | ?
CSc1nnc(-c2cccs2)n1-c1ccccc1 | -4% | 2% | -13% | -7% | -4% | /
O=C1C(C=NCCCN2CCCC2=O)=C(O)c2ccccc21 | 143% | 7% | -2% | -20% | 8% | 13µM*
COc1ccc(C(=S)N2CCOCC2)cc1OC(=O)c1ccc(C)cc1 | -18% | -2% | -6% | 93% | -1% | 2.9µM*
Cc1ccc(NC(=O)C(=O)c2cc(C)n(-c3ccc(F)cc3)c2C)cc1C | / | -8% | 23% | / | / | /
CC(C)(C)NC(=O)C(c1c[nH]c2ccccc12)N(C(=O)Cn1nnc(-c2ccc(F)cc2)n1)c1cccc(O)c1 (configuration not stated) | 2.6µM* | -10% | -6% | 6% | 2% | ?
Nc1c(-c2nc(-c3cccs3)no2)nnn1-c1cccc(Cl)c1 | / | 9% | 6% | / | / | /
CC(C)Oc1ccc(CNC(=O)Cn2nc(N3CCN(c4ccccc4)CC3)ccc2=O)cc1 | / | -8% | 0% | / | / | /
c1ccc(C2CC(c3ccccc3)C(c3ccccc3)N2)cc1 (configuration not stated) | -5% | 11% | 1% | -25% | 3% | 9.3µM*
Nc1cc(Cl)c2nonc2c1[N+](=O)[O-] | -2% | 1.4µM* | -10% | -15% | 6% | 10%
CCCNC(=O)Cn1c(=O)/c(=C\c2ccc(-c3ccc([N+](=O)[O-])cc3)o2)s/c1=C\C(=O)C(C)(C)C | 9.3µM* | 2% | -14% | -28% | 13% | ?
CC(O)CCC(=O)NNC1CC(=O)N(c2ccccc2)C1=O (configuration not stated) | 8% | -6% | -2% | -7% | 1% | 38%
SMILES | Pf growth 48h | Sm TGR block | AmpC inh detg | AmpC inh no detg | SARS PLP yeast | Pf growth 96h
CCCCn1c(SCC(=O)NCc2ccco2)nnc1-c1ccco1 | -26% | 45µM* | 1% | -1% | 4% | /
O=C(NCCCN1CCN(c2ccccc2)CC1)c1ccc2nc(CCc3ccccc3)oc2c1 | / | 3% | 12% | / | / | /
CCOc1ccc2[nH]c(=O)c(CN(Cc3cccs3)Cc3nnnn3C(C)(C)C)cc2c1 | 12µM* | 0% | -17% | -11% | -2% | 19%
CCOc1ccc(C(C(=O)NC2CCCCC2)N(C(=O)c2ccccn2)c2cccnc2)cc1 (configuration not stated) | 10µM* | / | 9% | 5% | 0% | 15µM*
COc1ccc(OC)c([C@@H]2Nc3ccc(C(=O)O)cc3[C@@H]3C=CC[C@@H]32)c1 | / | ? | 10% | / | / | /
CC(C(=O)Nc1ccc(C(=O)O)c(O)c1)N1C(=O)/C(=C\c2ccco2)SC1=S (configuration not stated) | 2% | 7.1µM* | -11% | -29% | 10% | -19%
CCc1nn2c(=O)cc(COC(=O)C(CC)c3ccccc3)nc2s1 (configuration not stated) | / | 0% | 23% | / | / | /
CCOC(=O)c1ccc(CN(Cc2ccccc2C)S(=O)(=O)c2ccc(F)c(C)c2)cc1 | / | 12% | -3% | / | / | /
CCn1ccnc1CN(C)Cc1cn[nH]c1-c1ccc(F)cc1F | 9% | 1%[57.1 µM] | 1% | -2% | -2% | 12µM*
CCOc1ccc(N2C(=O)CC(NC3CCCCNC3=O)C2=O)cc1 (configuration not stated) | 9% | 22µM* | -3% | -14% | -55% | -17%
COc1ccc2c(CNC3CCCC3)c(C(=O)O)n(Cc3ccccc3C)c2c1 | / | -1% | 22% | / | / | /
COc1ccc(NC(=S)Nc2cc(S(=O)(=O)N3CCCCC3)ccc2OC)cc1 | ? | -21% | -20% | -58% | -8% | ?
COc1ccc(-c2cc(=O)oc3c(C)c(O)c(CN(C)C)cc23)cc1 | ? | -11% | ? | -25% | 2% | /
CCC[C@@H](O)c1cc2cc(OC)c(OC)cc2c(=O)o1 | 0% | -10% | 0% | -6% | -3% | 2.6µM*
COC1CCCN(Cc2c(C(=O)N3CCc4ccccc4C3)nc3ccc(Cl)cn23)C1 (configuration not stated) | ? | ? | -7% | 65% | 0% | ?
Fc1c(F)c(F)c(/C=N/NC(=S)Nc2cccnc2)c(F)c1F | ? | 12% | ? | -28% | 0% | ?
CCCCC1=CC2=CC(=O)C(C)(OC(=O)C3CCCC3)C(=O)C2=CO1 (configuration not stated) | ? | 40µM* | 0% | -59% | 6% | 48%
COc1ccc(N(C)S(=O)(=O)c2ccc3c(c2)CCN3C(=O)C2CC2)c(OC)c1 | -6% | 2% | 3% | 61% | ? | 4.1µM*

High-throughput results: PubChem BioAssay, National Center for Advancing Translational Sciences (NCATS)
